Compound activity as filed in PubChem BioAssay.
TRHR enhancer-1 = allosteric enhancers of human TRH receptor | AID 493056 | enhancement, % at 2 µM | P34981 | TRHR cells, fluo-8 calcium fluorescence, EC20 TRH enhancement | actives 0.66% (n = 360,000); in the data active means enhancement above about 30%; further: 0% is about no effect
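TRHR-expressing cells loaded with fluo-8 calcium dye were read kinetically (ex 480/em 530) during compound addition, then stimulated with an EC20 of TRH (10 nM final). Enhancement of the Gq-mediated intracellular calcium response was scored.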
D1 antagonist = blocks dopamine activation of the human D1 receptor; activity change, negative = inhibition, % at 10 µM; P21728; actives 3.2% (n = 360,000); HEK293 TREx D1 cells, calcium flux, dopamine EC80; stronger effect = lower value; in the data active means activity change below about -30%; further: on the % scale 0 is the no-effect control and ±100 the full control effect
Target sequence (P21728 whole entry, looked up): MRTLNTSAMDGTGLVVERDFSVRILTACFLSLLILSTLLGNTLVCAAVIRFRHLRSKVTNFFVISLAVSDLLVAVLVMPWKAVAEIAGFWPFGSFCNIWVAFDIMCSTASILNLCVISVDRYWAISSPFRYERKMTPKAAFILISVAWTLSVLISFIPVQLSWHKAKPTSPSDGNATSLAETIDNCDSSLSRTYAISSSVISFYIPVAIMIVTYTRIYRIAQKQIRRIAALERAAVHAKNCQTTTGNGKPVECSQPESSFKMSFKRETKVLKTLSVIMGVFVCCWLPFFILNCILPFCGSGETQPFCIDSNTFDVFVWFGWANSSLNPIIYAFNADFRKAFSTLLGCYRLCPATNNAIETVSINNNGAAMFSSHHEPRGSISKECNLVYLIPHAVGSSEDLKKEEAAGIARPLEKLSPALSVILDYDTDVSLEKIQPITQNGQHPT
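Tetracycline-induced HEK293 Trex D1 cells, force-coupled to calcium, dye-loaded; compounds added and read 180 s, then EC80 dopamine added and calcium flux tracked kinetically another 180 s.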
TRHR agonist-1 = activates the human TRH receptor; P34981; actives 0.18% (n = 360,000); TRHR cells, calcium flux fluo-8, FDSS agonist mode; activation, % at 2 µM; in the data active means activation above about 30%; further: 0% is about no effect
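TRHR-expressing cells loaded with fluo-8 calcium dye; 23 nL library compound pin-transferred, kinetic FDSS fluorescence (Ex 480/Em 530) recorded about 180 s for agonist-induced calcium release, before a 10 nM TRH EC20 addition for potentiator mode.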
D1 ag = human D1 receptor agonism; P21728; HEK293 T-REx D1 cells, calcium flux, agonist mode; activation, % at 2 µM; AID 504660; actives 1% (n = 360,000); in the data active means activation above about 30%; further: 0% is about no effect
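Agonism was scored from calcium flux recorded over 180 s (1 read/s) after pintool compound addition, following a 10-cycle baseline. Cells were inducible force-coupled HEK293 TREx D1, plated overnight at 30 C and loaded with no-wash calcium dye.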
D1 PAM = potentiators of human D1 dopamine receptor; P21728; AID 504651; actives 0.036% (n = 360,000); potentiation, % at 10 µM; HEK293 TREx D1 cells, calcium flux, dopamine EC20 potentiation; in the data active means potentiation above about 30%; further: 0% is about no effect
TRHR enhancer-2 = confirmation of human TRH receptor allosteric enhancers; TRH receptor cell assay, enhancer confirmation qHTS; shares compounds with TRHR enhancer-1; activity change, negative = inhibition, % at 46.1 µM; 970 tested, under 10 active; AID 493076;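 further: compound effect scored on response to added TRH at EC20 of 10 nM; 0% is about no effect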
TRHR agonist-2 = human TRH receptor agonism confirmation | Potency, µM (doses to about 46.1 µM), for the others: top-dose activation, usual class: activators | shares compounds with TRHR enhancer-1 | TRHR-expressing cells, agonist activation read-out | actives 8% (n = 970); further: potency means the concentration at half of the fitted maximal effect; 0% is about no effect; nearly all actives have a fitted effect of over 75% in size
* = called active by the depositor; ? = inconclusive; . = no result shown; ! = not confirmed by another sample. In the library only some 4.7% were active in any assay of this set; here they are far more common. Unless noted, the call rests on the fitted dose curve; in most records, active means well fitted curve in the direction sought with a large enough effect; inconclusive means small, poorly fitted or top-dose-only effect, or another doubt; inactive means no such curve, though single readings can be large; an effect the other way counts as inactive or inconclusive.

SMILES	TRHR enhancer-1	D1 antagonist	TRHR agonist-1	D1 ag	D1 PAM	TRHR enhancer-2	TRHR agonist-2
CCCOc1ccccc1C1CC(=O)NC2=C1C(=O)CCC2 (stereo not given)	5	5	2	14	-4	.	.
COn1c2c(c3c4no[n+]([O-])c4ccc31)CCCC2	-1	-30	0	1	-3	.	.
CC(NC(=O)c1cc(-c2ccncc2)nc2ccc(Cl)cc12)C1CCCO1 (stereo not given)	-5	4	0	0	-1	.	.
COc1ccc(OC)c(CCNC(=O)CCCc2nnc3n(C)c(=O)c4sccc4n23)c1	56*!	0	1	-4	-4	4	-1%
COCCNC(=O)C(c1ccc(OC)cc1)N(C(=O)Cn1nnc2ccccc21)c1cccnc1 (stereo not given)	42*	-2	0	2	2	-5	0%
O=C(CS(=O)c1ccc(F)cc1)Nc1ccccc1Cl (stereo not given)	-5	6	0	2	-4	.	.
CSc1nsc(NC(=O)Cc2ccccc2)n1	5	-19	0	9	0	.	.
Cc1cccc(C)c1NC(=O)C(=O)NCCCN1CCOCC1	-1	3	0	5	-6	.	.
COc1ccc(Cl)cc1S(=O)(=O)NC(C)C(=O)NCCCn1ccnc1 (stereo not given)	67*	-9	1	7	1	-2	-1%
CN1CCCc2cc3c(C(F)(F)F)cc(=O)oc3nc21	2	2	49*	53*	-1	3	18µM*
CCOC(=O)c1[nH]c(C)c(C(=O)N(CC)CC)c1C	52*	-2	0	2	0	-8	1%
COc1ccc(CN2CCN(Cc3ccc(CO)o3)CC2CCO)cc1C (stereo not given)	57*	3	0	5	1	-1	1%
c1ccc(-c2cnnc(SCc3cn4cccnc4n3)n2)cc1	-1	-8	-1	0	-4	.	.
CN1CCC(=NNC(=O)CSc2ccc(Cl)cc2)CC1	44*	1	0	1	1	-5	0%
COc1ccc(N(C(C)C(=O)N(C)Cc2ccccc2)S(C)(=O)=O)cc1 (stereo not given)	50*	5	0	2	0	1	0%
Cc1cc(C)cc(Cn2ncc3c4sc(C)cc4n(C)c3c2=O)c1	8	-6	-2	2	0	.	.
CCOc1ccc(-c2nnc(SCC(=O)NC3CCCCC3)nc2-c2ccc(OCC)c(OC)c2)cc1OC	-3	16	0	1	4	.	.
CCn1c(N)nc2c1c(=O)n(C)c(=O)n2C	44*	0	1	3	-10	2	-1%
CC(=O)c1ccc(N2CCN(CC(=O)Nc3ccccc3C(=O)NC3CC3)CC2)c(F)c1	1	0	0	0	5	.	.
Cc1csc(N2CCCC2=O)n1	41*	-9	0	4	-5	5	-1%
O=C(Nc1cccc2ncccc12)c1ccc(Cl)cc1	60*	0	0	3	4	2	0%
O=C(Nc1ccccn1)N1CCOCC1	48*	0	0	1	-4	-2	-1%
CC(=O)Nc1ccc2c(c1)nc(CCNC(=O)c1ccccc1)n2C	42*	1	-1	-1	2	14	-1%
CC(C)(C)c1ccc(OCCCC(=O)NNC(=O)c2ccccc2O)cc1	41*	-10	0	15	-7	-4	0%
NC(=O)C1CCN(C(=O)CCSCc2ccccc2)CC1	6	1	0	7	3	.	.
O=C(Cn1ncc2c3ccccc3n(Cc3ccccc3F)c2c1=O)NCc1ccccc1Cl	13	3	1	0	-2	.	.
COc1cc(OC)cc(-c2c(-c3ccc(F)cc3)c3cc(-c4cnc(OC)nc4)ccc3n2C)c1	1	.	1	-1	-3	.	.
CCc1ccccc1N(CC(=O)N/N=C/c1ccc(OC(=O)OC)c(OC)c1)S(C)(=O)=O	-4	10	43*	0	-7	4	1%
CSc1ccc(-c2nnn(CC(=O)Nc3sc4c(c3C#N)CCC(C(C)(C)C)C4)n2)cc1 (stereo not given)	3	1	2	-1	-1	.	.
